Results reported in ChEMBL document CHEMBL3433997, “St. Jude Leishmania screening dataset” (2016).

Tests used:
Type in all cases: functional
[1] = target: Solute carrier family 2, facilitated glucose transporter member 1 (Homo sapiens) (UniProt P11166); test: ST_JUDE_LEISH: Cytotoxicity at 2uM final concentration against transgenic Leishmania Mexicana promastigotes LmGLUT1 that are glucose transport deficient and complemented with the human glucose transporter GLUT1. Activity is measured by DNA content using SYBR green in vitro
[2] = target: Hexose transporter 1 (Plasmodium falciparum) (UniProt O97467); test: ST_JUDE_LEISH: Cytotoxicity at 2uM final concentration against transgenic Leishmania Mexicana promastigotes LmPfHT that are glucose transport deficient and complemented with the Plasmodium falciparum hexose transporter. Activity is measured by DNA content using SYBR green in vitro
[3] = target: Glucose transporter (Leishmania mexicana) (UniProt O61059); test: ST_JUDE_LEISH: Cytotoxicity at 2uM final concentration against transgenic Leishmania Mexicana promastigotes LmGT2 that are glucose transport deficient and complemented with the L. Mexicana glucose transporter 2. Activity is measured by DNA content using SYBR green in vitro

Sequence of Solute carrier family 2, facilitated glucose transporter member 1 (Homo sapiens) (P11166 whole entry): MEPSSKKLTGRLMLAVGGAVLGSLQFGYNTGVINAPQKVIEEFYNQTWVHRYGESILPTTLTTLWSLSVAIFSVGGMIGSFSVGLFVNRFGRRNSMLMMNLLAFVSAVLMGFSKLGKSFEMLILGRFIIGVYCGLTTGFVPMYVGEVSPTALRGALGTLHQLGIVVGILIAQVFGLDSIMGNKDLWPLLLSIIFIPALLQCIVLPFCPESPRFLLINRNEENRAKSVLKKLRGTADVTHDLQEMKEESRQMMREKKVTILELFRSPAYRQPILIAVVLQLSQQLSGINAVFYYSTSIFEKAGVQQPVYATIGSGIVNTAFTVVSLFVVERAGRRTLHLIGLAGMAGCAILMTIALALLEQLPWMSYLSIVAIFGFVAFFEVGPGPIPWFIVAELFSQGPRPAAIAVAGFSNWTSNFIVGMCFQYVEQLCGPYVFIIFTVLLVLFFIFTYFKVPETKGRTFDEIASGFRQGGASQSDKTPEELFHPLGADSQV

SMILES | inhibition [1] [%] | inhibition [2] [%] | inhibition [3] [%]
CN(CCN)Cc1cccc(-c2cccc(-c3nc4cc(C(F)(F)F)ccc4[nH]3)c2)c1 | 2.68 | 2.47 | 3.72
CN1CCN(c2ccnc3ccc(NC(=O)Nc4ccc(-c5ccncc5)c(C(F)(F)F)c4)cc23)CC1 | 11.3 | 9.91 | 10.6
O=C(Nc1ccc(C(=O)OCC2CCCCC2)cc1)N[C@@H](Cc1ccc(O)cc1)C(=O)NC1CCN(Cc2ccc(O)cc2)C1 (some centres not stated) | 3.7 | 2.04 | 3.42
CN1CCN(c2cccc(-c3nnc(-c4ccc(OCC(=O)NCc5ccc(C(F)(F)F)cc5)c([N+](=O)[O-])c4)o3)c2)CC1 | 3.75 | 3.68 | -0.17
CCOC(=O)c1ccc(NC(=O)Nc2cccc(-c3ccc(-c4nc5cc(F)ccc5[nH]4)cc3)c2)cc1 | 2.21 | 2.88 | 0.33
CC1CCC(C[C@@H](C(=O)N[C@H](C(=O)Nc2nccs2)[C@@H](C)O)[C@H](CCC(F)(F)F)N(O)C=O)CC1 (some centres not stated) | 0.36 | -2.34 | 0.78
Cc1nnsc1C(=O)Nc1cccc(-c2ccc(-c3nc4cc(C(F)(F)F)ccc4[nH]3)cc2)c1 | 1.55 | 2.49 | -1.08
Nc1c(C(=O)NCCCCN2CCN(c3nsc4ccccc34)CC2)sc2ccccc12 | 5.13 | 4.14 | 2.39
CCN(CC)CCN(Cc1ccc(-c2ccc(C(F)(F)F)cc2)cc1)C(=O)Cn1c(CCc2ccc(F)c(F)c2F)nc(=O)c2ccc(F)cc21 | 3.42 | 0.08 | -0.03
O=C(NCC1CCCCC1)c1cc(=O)c2ccccc2o1 | 8.02 | 10.2 | 11.7
CCOC(=O)c1nc(-c2cc(Cl)nc(Cl)c2)[nH]c1NC(=S)NCCCN1CCOCC1 | 2.49 | 1.96 | 0.84
Cc1ccccc1CNc1ccc2nc(N)nc(N)c2c1 | 1.01 | 2.12 | -0.21
Cc1nc2nc(N)nc(N)c2c(C)c1Cc1ccc(O)cc1 | -0.09 | -2.78 | 4.5
Nc1cc(/C=C/c2ccc([N+](=O)[O-])s2)nc2ccccc12 | 16.4 | 16.5 | 8.5
CCN(CC)/C(=N\C(=N)NCCCCCCNC(=N)/N=C(\Nc1ccc(Cl)cc1)N(CC)CC)Nc1ccc(Cl)cc1 | 0.25 | -0.21 | -0.92
Cc1cccc(CCNC(=O)c2cc(Br)cc(N3CCN(c4ccncc4)CC3)c2)c1 | 0.72 | 2.44 | 1.78
N#Cc1ccc(N[C@@H](CC2CCCCC2)C(=O)NCc2cc(Cl)cc(Cl)c2)c2ccccc12 | 2.42 | 5.09 | 4.82
Cc1noc(C)c1-c1ccc2c(Nc3ccccc3C(C)(C)C)c(C(=O)NCc3ccc4c(c3)OCO4)cnc2c1 | -1.21 | 2.69 | -0.92
O=C(NNC(=O)c1ccc(CCN2CCC(c3nc(COCC(F)(F)F)c(-c4ccc(F)cc4)o3)CC2)cc1)Nc1ccc(Oc2ccccc2)cc1 | -0.99 | -0.56 | -0.09
Cc1cc(-c2cccc(CNC3CCN(C)CC3)c2)ccc1S(=O)(=O)NCCc1ccccn1 | 0.29 | -0.31 | 0.73
CC(C)(C)OC(=O)/C=C(\C(=O)OCc1ccc([N+](=O)[O-])cc1)c1csc(NC(c2ccccc2)(c2ccccc2)c2ccccc2)n1 | 4.04 | 4.55 | 3.64
COc1ccc(-c2cccc(NC(=O)c3cccc(Cl)c3)c2)cc1CNC(C)C | 1.6 | -0.57 | 1.24
CSc1cccc(Nc2nc3ccc(S(=O)(=O)NCC(C)C)cc3n2C(C)C(C)C)c1 (configuration not stated) | 2.75 | 4.12 | 2.98

SMILES | inhibition [1] [%] | inhibition [2] [%] | inhibition [3] [%]
COc1cccc(C(=O)Nc2nc3c(s2)CCN(Cc2ccccc2N2CCNCC2)CC3)c1 | 12.3 | 13.7 | 10.7
O=C(Cc1ccc(Cl)cc1)Nc1cc(Cl)ccc1Cn1cnc(N2CCNCC2)cc1=O | 3.22 | -0.28 | 2.2
CS(=O)(=O)CCNCc1nc(-c2ccc3c(Nc4ccc(F)c(O)c4)ccnc3c2)cs1 | 0.96 | 0.78 | 0.48
Cc1nc(NC(=N)N)nc2ccc(C(C)(C)C)cc12 | 0.73 | 0.81 | 1.22
COc1ccc(C2C(C(=O)Nc3ccc(C)c(F)c3)c3cc(OC)c(OC)cc3C(=O)N2C)cc1 (configuration not stated) | 2.11 | 3.41 | 3.34
CC(C)c1cc2c(cc1O)C(Cc1ccccc1Cl)N(C)CC2 (configuration not stated) | 2.73 | -0.25 | 0.89
Cn1cncc1-c1ccc2c(-c3ccsc3)cnc(N)c2c1 | 5.58 | 6.85 | 6.81
O=C(Nc1ccc(-c2nc3ccccc3[nH]2)cc1)C1CCN(Cc2ccccc2)CC1 | 16.2 | 23.4 | 12.6
Oc1ccc(Nc2nc(NCc3ccco3)c3ccccc3n2)cc1 | 25.1 | 20.8 | 10.9
COc1ccc(-c2cccc(NC(=O)c3cccc(C#N)c3)c2)cc1CN(C)CCN(C)C | 1.23 | 1.39 | 0.48
CCCN(c1ccc(C(F)(F)F)cc1[N+](=O)[O-])S(=O)(=O)C(c1ccccc1)c1ccc(C(F)(F)F)cc1[N+](=O)[O-] (configuration not stated) | -0.48 | 6.88 | -1.01
COc1ccc(-c2cnc3[nH]cc(-c4ccncc4)c3c2)cc1OC | 68.3 | 72.8 | 65.3
CCN(CC)CCN(Cc1ccc(-c2ccc(C(F)(F)F)cc2)cc1)C(=O)Cn1nc(-c2ccc(C(F)(F)F)cc2)ccc1=O | 1.46 | 2.04 | 2.83
CN(C)Cc1c(O)ccc2[nH]c(-c3ccc(OC(F)(F)F)cc3)nc12 | 3.92 | 3.22 | 2.9
CC(CN1CCN(C)CC1)C(=O)Nc1cccc(-c2ccc(-c3nc4cc(C(F)(F)F)ccc4[nH]3)cc2)c1 (configuration not stated) | 5.29 | 4.14 | 5.41
CCOc1ccc(Cc2c(C)nc3nc(N)nc(N)c3c2C)cc1 | 29.1 | 41.5 | 26
Cn1nc(C(=O)N2CCC(c3[nH]ncc3Cc3ccccc3)CC2)c2ccccc2c1=O | 0.16 | 2.06 | 2.12
COc1cc(C(=O)Nc2ccc3nc(N4CCN(C)CC4)cc(C)c3c2)cc(OC)c1OC | 1.09 | 0.31 | -0.52
CN(C)c1cccc2c1nc(-c1ccco1)n2CC1CCCN1 (configuration not stated) | -1.97 | -3.51 | -0.52
Cc1nn(-c2ccnc3cc(Cl)ccc23)c(C)c1C(=O)NCc1cc(Cl)cc(Cl)c1 | 0.16 | -0.98 | 1.27
COc1ccc2nccc([C@@H](O)CN3CCC(NC(=O)Cn4nc(-c5ccc(C(F)(F)F)cc5)ccc4=O)CC3)c2c1 | 4.01 | 3.03 | 1.3
O=C(Nc1ccc2nc3n(c(=O)c2c1)CCCCC3)C(=O)N1CCC(Cc2ccccc2)CC1 | -0.67 | 0.77 | -0.44
COc1ccc(Nc2ncc3c(-c4cccc(NC(=O)Cc5ccc(F)cc5)c4)c[nH]c3n2)cc1OC | 2.27 | 2.59 | 2.37

SMILES | inhibition [1] [%] | inhibition [2] [%] | inhibition [3] [%]
NC1CCN(Cc2cccc(-c3ccc(-c4nc5cc(F)ccc5[nH]4)cc3)c2)C1 (configuration not stated) | 2.82 | 1.25 | -0.29
Fc1ccc(-c2cncc(Nc3ccncc3)n2)cc1 | 6.02 | 7.91 | 8.39
CN(C)CCNCc1nc(-c2ccc3c(Nc4ccc(Oc5ccccc5)cc4)ccnc3c2)cs1 | -2.05 | 1.8 | 5.9
COc1ccc2ncc(F)c(NC(=O)C3CCC(NCc4cc5c(F)cccc5[nH]4)CC3)c2n1 (configuration not stated) | 77.5 | 80.8 | 77.4
CCCOc1cc(Cc2cnc(N)nc2N)cc(OC)c1OC | -1.05 | -1.9 | -0.03
CCCCN(CCCC)CCCN(CCCN(CCCC)CCCC)c1cc(C)nc(Nc2ccc(Br)cc2)n1 | -1.21 | -0.35 | -1.15
Cn1c(NC(=O)C2CCC(CNC(=O)c3ccc(O)c(-c4cccc([N+](=O)[O-])c4)c3)CC2)nc2ccccc21 (configuration not stated) | 1.57 | 2.47 | 2.44
COc1cc(N)c(Cl)cc1C(=O)NC1CCC(NCC2CCCCC2)CC1 (configuration not stated) | 2 | 1.99 | 1.15
COc1ccc2[nH]c(C)cc(=NN=Cc3cc(C)ccc3O)c2c1 | 13.1 | 11.2 | 8.77
CC(C)(C(=O)NCCC1CCN(CCCCCNC(=O)/C=C/c2ccc(Cl)c(Cl)c2)CC1)c1ccc(Cl)cc1 | 5.49 | 4.45 | 4.35
CCCN1CCN(Cc2ccc(-c3ccc(-c4nc5ccccc5[nH]4)s3)cc2)CC1 | -0.29 | 2.1 | 1.19
NC(=O)c1cc2nc(Nc3ccc(F)cc3)nc(Nc3ccc(S(N)(=O)=O)cc3)c2[nH]1 | 1.3 | 0.26 | 0.35
COc1ccccc1NC(=O)Nc1cccc(-c2cccc(-c3nc4cc(C(F)(F)F)ccc4[nH]3)c2)c1 | -1.22 | -0.1 | 0.05
COc1ccc(Nc2nccc(N3CCC(NC(=O)Nc4ccc5c(c4)OCO5)C3)n2)cc1 (configuration not stated) | 0.18 | 1.7 | 1.21
Cc1nc(-c2cccc(C(F)(F)F)c2)n2nc(Nc3ccc(OCCN4CCCC4)cc3)ncc12 | 76 | 53.7 | 9.22
CCOc1ccc(-c2nonc2NC(=O)c2ccco2)cc1OCC | 1.01 | -0.52 | 0.72
CCN(Cc1cccc2ccccc12)c1ccc2nc(N)nc(N)c2c1 | 97.2 | 99 | 84
CS(=O)(=O)c1cccc(-c2cnc3[nH]cc(-c4cccc(CCN)c4)c3c2)c1 | 4.65 | 3.48 | 8.44
CC(C)CCN1CCCN(Cc2ccc(C(=O)Nc3ccc(C(C)(C)C)cc3)cc2)CC1 | 2.66 | 1.37 | 1.41
O=C(Nc1cccc(Cl)c1)c1cnc(N2CCN(c3ccncc3)CC2)c(Cl)c1 | 23.4 | 42 | 12.7
CCCc1ccc(NC(=O)c2cccc(CN3CCCN(Cc4cccc(C#N)c4)CC3)c2)cc1 | 3.6 | -0.3 | 1.95
CC(C)(C)OC(=O)[C@H](CC(N)=O)NC(=O)c1ccc(-c2ccc(-c3nc4cc(C(F)(F)F)ccc4[nH]3)s2)cc1 | 5.01 | 3.22 | 1.57
COc1ccc2nccc([C@@H](O)CN3CCC(NC(=O)c4ccc5nc(-n6cccc6)sc5c4)CC3)c2c1 | 6.02 | 5.93 | 4.22
